For 39 compounds, growth results are on record in PubChem BioAssay (NCI).

The panel holds about 83,000 compounds, 20% with a hit somewhere; the sample as a whole holds those more often.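 Testing used 96-well plates and a 48-hour single-concentration exposure. Example: -40 means 40% of the starting cells died.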 Activity calls are given as the source filed them. The calls were made as follows: active = growth percent below 10; inactive = the rest.

The first assay deals with NCI-H522 lung. The assay can be described thus: NCI-60 one-dose screen, 48 h (100 = growth as untreated, 0 = no growth, -100 = all killed). The following applies: 10 µM unless noted.
With `C/C=C(\C)C(C(=O)NC1CCCCC1)N(C(=O)C1CCc2cc(F)ccc2O1)c1ccc(Cl)cc1` (stereo not drawn), the growth was 92% (inactive).

For `N=C(N)c1ccc(-c2cc(Cl)cc(Cl)c2)cn1`, the growth is 90.1% (inactive).

With `COc1ccc(-c2cc(-c3ccccc3)nc(SCCCC(=O)NO)n2)cc1OC`, the growth is -22.8% (active).

Consider `CCC(C)/C(=C\C#N)NCCCN/C(=C/C#N)C(C)CC` (stereo not drawn), for which the growth was 83.5% (inactive).

For the compound `CC1=C(C#N)C(=O)NC(C)C1` (stereo not drawn), the growth is 107% (inactive).

As to `COc1cccc(/C=C2\Oc3cc(OCCCN4CCCC4)ccc3C2=O)c1OC`, the growth was 91.5% (inactive).

Regarding `COc1cc(C2C3=C(COC3=O)Nc3cc4c(cc32)CCC4)cc2c1OCO2` (stereo not drawn), the growth was -3.96% (active).

Consider `CCN(CC)c1ccc(/C=C2\Oc3ccc(O)c(I)c3C2=O)cc1`, for which the growth was 22.6% (inactive).

`C=C(C)[C@@H]1CC[C@]2(C(=O)O)CC[C@]3(C)[C@H](CC[C@@H]4[C@@]5(C)C[C@@H](CC#Cc6ccc(C(F)(F)F)cc6)[C@H](O)C(C)(C)[C@@H]5CC[C@]43C)[C@@H]12`: the growth was -19.1% (active).

Turning to `COc1ccc2c(c1)[nH]c(=O)c1c3cccc(F)c3cn21`, the growth was -4.04% (active).

As for `CCOC(=O)C1=C(C)NC(C)=C(C(=O)OCC)C1(C)C`, the growth is 98.1% (inactive).

`COc1cccc(/C=C/C(=O)Nc2cc(OC)c3c(c2)OCO3)c1`: the growth is 87.4% (inactive).

Take `COc1cccc(-c2nc3sccn3c2-c2ccnc(NCCCNS(=O)(=O)c3ccc(F)cc3)c2)c1`: the growth is 29.3% (inactive).

With `COc1ccc(S(=O)(=O)Nc2cc(/C=C\c3cc(OC)c(OC)c(OC)c3)cc(OC)c2OC)cc1`, the growth was -21.4% (active).

Take `Cc1ccc(C(=O)NCCCNc2nccc(-n3ccc4cccnc43)n2)cc1`: the growth is 88% (inactive).

Consider `N/C(=N\C(N)=N\c1nc2ccccc2s1)c1ccncc1`, for which the growth was 2.64% (active).

As for `COC(=O)c1nc(-c2ccccc2)oc1S(=O)(=O)N1CCN(c2cccc(Cl)c2)CC1`, the growth was 53.9% (inactive).

Take `CCCCCCCCC(C)OC(=O)c1nn(C(C)=O)c2ccccc12` (stereo not drawn): the growth was 90.1% (inactive).

`Cc1ccc(N2CCN(C(C)C(N)=O)CC2)cc1` (stereo not drawn): the growth is 90.7% (inactive).

With `COc1ccc(S(=O)(=O)NCCCNc2nccc(-c3c(-c4cccc([N+](=O)[O-])c4)nc4sccn34)n2)cc1`, the growth was 32.4% (inactive).

As to `COc1ccc(-n2c(=S)sc3c(Cl)nc(C)nc32)c(OC)c1`, the growth was 20.8% (inactive).

Regarding `N[C@@H]1CCN(C(=O)c2cc3cc(Cl)c(F)c(F)c3[nH]2)C1`, the growth is 80.1% (inactive).

As for `C=C[C@@H]1C[C@@H]2Cc3cc(F)ccc3N1O2`, the growth is 98.7% (inactive).

As to `CCCCN(CCCC)C(=O)CC`, the growth is 114% (inactive).

Regarding `CC12CCC3C4(C)COC(c5ccco5)OC4CCC3(C)C1CC(C1=CCOC1=O)O2` (stereo not drawn), the growth is 109% (inactive).

As to `CCCCN(CCCC)C(=N)c1ccnc2ccccc12`, the growth is 102% (inactive).

`C=C1C(=O)O[C@H]2[C@H]1CC/C(Cn1cc(CNC(=O)c3cc4ccccc4[nH]3)nn1)=C\CC[C@@]1(C)O[C@@H]21`: the growth is -65% (active).

In the case of `NC(=O)CCCN1C/C(=C\c2ccccc2)C(=O)c2ccccc21`, the growth is 80.4% (inactive).

In the case of `COc1cc(/C=C/C(=O)N2CCN(C(=O)/C=C/c3cc(OC)c(OC)c(OC)c3)CC2)cc(OC)c1OC`, the growth is 87.5% (inactive).

Regarding `COc1ccc(Nc2ncccc2C(=O)NCc2cn(Cc3cccc(Oc4ccccc4)c3)nn2)cc1`, the growth is 26.1% (inactive).

As for `c1ccc(-c2nnc(-c3ccccn3)s2)nc1`, the growth was 96.1% (inactive).

As for `C=C1CCC2C(C)(CO)C(O)CCC2(C)C1CC(NCc1ccccc1)C1=CCOC1=O` (stereo not drawn), the growth was 89.9% (inactive).

Turning to `CCCCCCCCCCCC(=O)NCCC[N+](C)(C)CC(=O)[O-]`, the growth is 80% (inactive).

`CC(C)CSc1nc(NN)c(C#N)c(-c2ccc(F)cc2)n1`: the growth is 63.2% (inactive).

Turning to `O=c1[nH]c(-c2ccccc2)nc(CN2CCCCC2)c1O`, the growth is 116% (inactive).

Turning to `Cc1ccc(S(=O)(=O)Nc2c(Br)cc(Br)cc2C(N)=O)cc1`, the growth is 115% (inactive).

As to `Nc1nc(-c2ccccc2)c(CCCOc2ccc(NC(=O)CBr)cc2)c(=O)[nH]1`, the growth was 71.8% (inactive).

As to `Nc1cccc(-c2nc3sccn3c2-c2ccnc(NCCNS(=O)(=O)c3ccc(C(F)(F)F)cc3)n2)c1`, the growth was 71.6% (inactive).

As to `Cc1ccc(-c2nc(C#N)c(S(=O)(=O)n3nc(-c4ccccc4)cc3N)o2)cc1`, the growth was -12% (active).

Another assay concerns A549/ATCC NSCLC. The assay is described as above. The following applies: 10 µM unless noted.
On to `C/C=C(\C)C(C(=O)NC1CCCCC1)N(C(=O)C1CCc2cc(F)ccc2O1)c1ccc(Cl)cc1` (stereo not drawn), for which the growth was 96.2% (inactive).

Take `N=C(N)c1ccc(-c2cc(Cl)cc(Cl)c2)cn1`: the growth was 93.9% (inactive).

`COc1ccc(-c2cc(-c3ccccc3)nc(SCCCC(=O)NO)n2)cc1OC`: the growth was -17.1% (active).

For the compound `CCC(C)/C(=C\C#N)NCCCN/C(=C/C#N)C(C)CC` (stereo not drawn), the growth was 103% (inactive).

Regarding `CC1=C(C#N)C(=O)NC(C)C1` (stereo not drawn), the growth was 95.3% (inactive).

Turning to `COc1cccc(/C=C2\Oc3cc(OCCCN4CCCC4)ccc3C2=O)c1OC`, the growth is 97.2% (inactive).

Regarding `COc1cc(C2C3=C(COC3=O)Nc3cc4c(cc32)CCC4)cc2c1OCO2` (stereo not drawn), the growth was 18.7% (inactive).

For `CCN(CC)c1ccc(/C=C2\Oc3ccc(O)c(I)c3C2=O)cc1`, the growth was 46% (inactive).

Consider `C=C(C)[C@@H]1CC[C@]2(C(=O)O)CC[C@]3(C)[C@H](CC[C@@H]4[C@@]5(C)C[C@@H](CC#Cc6ccc(C(F)(F)F)cc6)[C@H](O)C(C)(C)[C@@H]5CC[C@]43C)[C@@H]12`, for which the growth was 10.3% (inactive).

Turning to `COc1ccc2c(c1)[nH]c(=O)c1c3cccc(F)c3cn21`, the growth is 12.1% (inactive).

Regarding `CCOC(=O)C1=C(C)NC(C)=C(C(=O)OCC)C1(C)C`, the growth was 93.2% (inactive).

For `COc1cccc(/C=C/C(=O)Nc2cc(OC)c3c(c2)OCO3)c1`, the growth was 98.3% (inactive).

On to `COc1cccc(-c2nc3sccn3c2-c2ccnc(NCCCNS(=O)(=O)c3ccc(F)cc3)c2)c1`, for which the growth was 23.2% (inactive).

As for `COc1ccc(S(=O)(=O)Nc2cc(/C=C\c3cc(OC)c(OC)c(OC)c3)cc(OC)c2OC)cc1`, the growth is 21.2% (inactive).

On to `Cc1ccc(C(=O)NCCCNc2nccc(-n3ccc4cccnc43)n2)cc1`, for which the growth was 93.4% (inactive).

`N/C(=N\C(N)=N\c1nc2ccccc2s1)c1ccncc1`: the growth is 89.3% (inactive).

For `COC(=O)c1nc(-c2ccccc2)oc1S(=O)(=O)N1CCN(c2cccc(Cl)c2)CC1`, the growth is 88.7% (inactive).

`CCCCCCCCC(C)OC(=O)c1nn(C(C)=O)c2ccccc12` (stereo not drawn): the growth was 94.1% (inactive).

In the case of `Cc1ccc(N2CCN(C(C)C(N)=O)CC2)cc1` (stereo not drawn), the growth was 113% (inactive).

As to `COc1ccc(S(=O)(=O)NCCCNc2nccc(-c3c(-c4cccc([N+](=O)[O-])c4)nc4sccn34)n2)cc1`, the growth was 52.2% (inactive).

As to `COc1ccc(-n2c(=S)sc3c(Cl)nc(C)nc32)c(OC)c1`, the growth was 91.3% (inactive).

As to `N[C@@H]1CCN(C(=O)c2cc3cc(Cl)c(F)c(F)c3[nH]2)C1`, the growth was 93.6% (inactive).

Take `C=C[C@@H]1C[C@@H]2Cc3cc(F)ccc3N1O2`: the growth is 95.3% (inactive).

With `CCCCN(CCCC)C(=O)CC`, the growth was 106% (inactive).

Consider `CC12CCC3C4(C)COC(c5ccco5)OC4CCC3(C)C1CC(C1=CCOC1=O)O2` (stereo not drawn), for which the growth was 107% (inactive).

For `CCCCN(CCCC)C(=N)c1ccnc2ccccc12`, the growth was 96.7% (inactive).

Regarding `C=C1C(=O)O[C@H]2[C@H]1CC/C(Cn1cc(CNC(=O)c3cc4ccccc4[nH]3)nn1)=C\CC[C@@]1(C)O[C@@H]21`, the growth is 93.4% (inactive).

As for `NC(=O)CCCN1C/C(=C\c2ccccc2)C(=O)c2ccccc21`, the growth is 95.1% (inactive).

Regarding `COc1cc(/C=C/C(=O)N2CCN(C(=O)/C=C/c3cc(OC)c(OC)c(OC)c3)CC2)cc(OC)c1OC`, the growth was 105% (inactive).

Turning to `COc1ccc(Nc2ncccc2C(=O)NCc2cn(Cc3cccc(Oc4ccccc4)c3)nn2)cc1`, the growth was 49.2% (inactive).

`c1ccc(-c2nnc(-c3ccccn3)s2)nc1`: the growth is 102% (inactive).

With `C=C1CCC2C(C)(CO)C(O)CCC2(C)C1CC(NCc1ccccc1)C1=CCOC1=O` (stereo not drawn), the growth was 99.9% (inactive).

`CCCCCCCCCCCC(=O)NCCC[N+](C)(C)CC(=O)[O-]`: the growth is 105% (inactive).

On to `CC(C)CSc1nc(NN)c(C#N)c(-c2ccc(F)cc2)n1`, for which the growth is 77.1% (inactive).

Regarding `O=c1[nH]c(-c2ccccc2)nc(CN2CCCCC2)c1O`, the growth was 111% (inactive).

Regarding `Cc1ccc(S(=O)(=O)Nc2c(Br)cc(Br)cc2C(N)=O)cc1`, the growth was 117% (inactive).

`Nc1nc(-c2ccccc2)c(CCCOc2ccc(NC(=O)CBr)cc2)c(=O)[nH]1`: the growth was 93.3% (inactive).

`Nc1cccc(-c2nc3sccn3c2-c2ccnc(NCCNS(=O)(=O)c3ccc(C(F)(F)F)cc3)n2)c1`: the growth is 30% (inactive).

In the case of `Cc1ccc(-c2nc(C#N)c(S(=O)(=O)n3nc(-c4ccccc4)cc3N)o2)cc1`, the growth was 94.4% (inactive).
